Experimental data as given in PubChem BioAssay (Tox21).
Records with an inconclusive call do not appear. Active and inactive are the calls of the source. Calls come from the whole dose curve; as a rule, active = well fitted curve in the direction sought with a large enough effect in the repeat runs; inconclusive = weak or mixed curves; inactive = no such curve, though single readings can be large; an effect the other way counts as inactive or inconclusive.

Key:
[1] = qHTS RealTime-Glo MT Cell Viability Assay in HEK293 cells - 40 hour (AID 1224874); conditions: RealTime-Glo luminescence; max response: hits give low values; note: nearly all actives have a fitted effect of over 50% in size; note: potency is the fitted concentration of half-maximal effect
In short: (§1)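 Tox21 screen in HEK293 using RealTime-Glo MT chemistry, with cells and reagent co-dispensed. Luminescence proportional to viable cell number was captured at intervals during 40 h compound exposure at 37 C.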

[2] = A CellTox Green Cytotoxicity Assay to monitor cytotoxicity in HEK293 cells - 24 hour (AID 1224875); note: series mostly up to about 77 µM; nearly all actives have a fitted effect of over 45% in size
In short: (§2)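 Seeding of HEK293 cells together with cytotoxicity dye preceded a 5 h incubation at 37 C/5% CO2. Test compounds in DMSO were then added and fluorescence monitored across 40 h.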

[3] = A CellTox Green Cytotoxicity Assay to monitor cytotoxicity in HepG2 cells - 16 hour (AID 1224876); note: nearly all actives have a fitted effect of over 45% in size
In short: (§3)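 Nonlytic assay: viable cells exclude the dye, so fluorescence scales with cell death. HepG2 at 600 cells/well, compounds added after 5 h, signal read across 40 h.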

[4] = qHTS RealTime-Glo MT Cell Viability Assay in HepG2 cells - 32 hour (AID 1224877); note: nearly all actives have a fitted effect of over 55% in size
In short: (§4)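 HepG2 cells were seeded at 600 cells/well together with NanoLuc luciferase and a cell-permeant prosubstrate, preincubated 5 h at 37 C/5% CO2, then pin-dosed with compounds in DMSO. Nonlytic luminescence from viable cells was read at each time point.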

[5] = A CellTox Green Cytotoxicity Assay to monitor cytotoxicity in HepG2 cells - 24 hour (AID 1224878); note: nearly all actives have a fitted effect of over 45% in size
In short: as §3

[6] = A CellTox Green Cytotoxicity Assay to monitor cytotoxicity in HepG2 cells - 40 hour (AID 1224879); note: nearly all actives have a fitted effect of over 40% in size
In short: as §3

[7] = qHTS RealTime-Glo MT Cell Viability Assay in HEK293 cells - 0 hour (AID 1224880); note: top concentration of the series differs between compounds; nearly all actives have a fitted effect of over 45% in size
In short: as §1

[8] = A CellTox Green Cytotoxicity Assay to monitor cytotoxicity in HEK293 cells - 32 hour (AID 1224881); note: nearly all actives have a fitted effect of over 40% in size
In short: as §2

[9] = A CellTox Green Cytotoxicity Assay to monitor cytotoxicity in HepG2 cells - 0 hour (AID 1224882); note: nearly all actives have a fitted effect of over 35% in size
In short: as §3

[10] = A CellTox Green Cytotoxicity Assay to monitor cytotoxicity in HepG2 cells - 32 hour (AID 1224883); note: nearly all actives have a fitted effect of over 50% in size
In short: as §3

[11] = A CellTox Green Cytotoxicity Assay to monitor cytotoxicity in HEK293 cells - 8 hour (AID 1224884); note: nearly all actives have a fitted effect of over 35% in size
In short: as §2

[12] = A CellTox Green Cytotoxicity Assay to monitor cytotoxicity in HEK293 cells - 16 hour (AID 1224888); note: nearly all actives have a fitted effect of over 35% in size
In short: as §2

[13] = qHTS RealTime-Glo MT Cell Viability Assay in HepG2 cells - 0 hour (AID 1224889); note: nearly all actives have a fitted effect of over 50% in size
In short: as §4

[14] = A CellTox Green Cytotoxicity Assay to monitor cytotoxicity in HepG2 cells - 8 hour (AID 1224890); note: nearly all actives have a fitted effect of over 45% in size
In short: as §3

[15] = qHTS assay to identify small molecule antagonists of the estrogen receptor alpha (ER-alpha) signaling pathway using the BG1 cell line in the presence of 0.1 nM 17-beta-estradiol - cell viability counter screen (AID 1259241); note: nearly all actives have a fitted effect of over 40% in size; note: potency is the fitted concentration of half-maximal effect
In short: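 In this screen, hormone-deprived VM7Luc4E2 cells were seeded at 4,000 per well, dosed with compound and 0.1 nM estradiol final, and incubated 22 hr at 37C and 5% CO2; fluorogenic live-cell protease signal reported viability.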

[16] = qHTS RealTime-Glo MT Cell Viability Assay in HepG2 cells - 16 hour (AID 1224885); note: nearly all actives have a fitted effect of over 50% in size
In short: as §4

[17] = qHTS RealTime-Glo MT Cell Viability Assay in HEK293 cells - 8 hour (AID 1224887)
In short: as §1

[18] = qHTS assay to identify small molecule antagonists of the androgen receptor (AR) signaling pathway using the MDA cell line in the presence of 0.5 nM R1881 - cell viability counter screen (AID 1259242); note: nearly all actives have a fitted effect of over 45% in size
In short: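 R1881 at 0.5 nM final stimulated MDA-kb2 cells during 16 hr compound treatment at 37C. Cytotoxicity read: CellTiter-Fluor fluorescence after 30 min.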

[19] = qHTS RealTime-Glo MT Cell Viability Assay in HEK293 cells - 24 hour (AID 1224886); note: nearly all actives have a fitted effect of over 50% in size; note: potency is the fitted concentration of half-maximal effect; for activity change, negative = cytotoxicity: top concentration of the series differs between compounds
In short: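 HEK293 cells were seeded at 600 cells/well together with NanoLuc luciferase and cell-permeant prosubstrate, preincubated 5 h at 37 C/5% CO2, then given compound in DMSO by pintool. Luminescence from viable-cell prosubstrate reduction was read repeatedly over 40 h.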

[20] = target: Androgen receptor (Homo sapiens) (UniProt P10275); test: qHTS assay to identify small molecule antagonists of the androgen receptor (AR) signaling pathway using the MDA cell line in the presence of 0.5 nM R1881 (AID 1259243); note: nearly all actives have a fitted effect of over 50% in size
In short: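 We exposed MDA-kb2 cells to compounds under 0.5 nM R1881 stimulation for 16 hr at 37C and quantified MMTV-driven luciferase by luminescence.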
% is set by controls: 0 for no effect and ±100 for the full control effect.

Sequence of Androgen receptor (Homo sapiens) (P10275 whole entry, looked up): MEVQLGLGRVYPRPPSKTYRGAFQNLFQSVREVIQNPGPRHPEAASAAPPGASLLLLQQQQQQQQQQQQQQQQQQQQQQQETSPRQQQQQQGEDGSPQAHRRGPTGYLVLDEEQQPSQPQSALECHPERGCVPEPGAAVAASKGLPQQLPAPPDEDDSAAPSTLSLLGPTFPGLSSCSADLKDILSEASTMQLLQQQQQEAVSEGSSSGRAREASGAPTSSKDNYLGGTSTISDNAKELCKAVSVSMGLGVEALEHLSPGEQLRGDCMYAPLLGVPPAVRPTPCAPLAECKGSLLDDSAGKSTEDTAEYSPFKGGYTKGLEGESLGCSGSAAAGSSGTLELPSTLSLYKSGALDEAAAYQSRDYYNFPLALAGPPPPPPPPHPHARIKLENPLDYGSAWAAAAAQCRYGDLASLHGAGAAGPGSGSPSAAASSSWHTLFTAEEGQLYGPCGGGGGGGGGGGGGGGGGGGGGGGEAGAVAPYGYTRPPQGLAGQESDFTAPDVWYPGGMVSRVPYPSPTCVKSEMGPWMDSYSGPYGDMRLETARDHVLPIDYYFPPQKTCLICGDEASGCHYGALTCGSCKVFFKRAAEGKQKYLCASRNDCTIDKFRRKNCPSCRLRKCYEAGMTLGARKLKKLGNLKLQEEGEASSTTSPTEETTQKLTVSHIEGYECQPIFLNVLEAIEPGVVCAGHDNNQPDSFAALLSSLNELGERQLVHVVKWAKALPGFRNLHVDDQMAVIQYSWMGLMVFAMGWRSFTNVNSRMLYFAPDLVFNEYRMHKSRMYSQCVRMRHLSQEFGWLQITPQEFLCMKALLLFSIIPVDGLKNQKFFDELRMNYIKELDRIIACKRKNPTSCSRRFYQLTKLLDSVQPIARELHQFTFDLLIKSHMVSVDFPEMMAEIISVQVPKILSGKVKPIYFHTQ

CC(C)(c1ccc(Oc2ccc(N)cc2)cc1)c1ccc(Oc2ccc(N)cc2)cc1
active: Potency [1] 21.9 µM
inactive: Potency [2] | Potency [3] | Potency [4] | Potency [5] | Potency [6] | Potency [7] | Potency [8] | Potency [9] | Potency [10] | Potency [11] | Potency [12] | Potency [13] | Potency [14] | Potency [15]

Oc1cccc2c(O)cccc12
inactive: max response [1] 3.51% | Potency [2] | Potency [3] | Potency [4] | Potency [5] | Potency [6] | Potency [7] | Potency [8] | Potency [9] | Potency [11] | Potency [16] | Potency [17] | Potency [12] | Potency [13] | Potency [14] | Potency [18]
active: Potency [15] 68.6 µM

CC(=O)Nc1ccc(N=Nc2cc(C)ccc2O)cc1
inactive: max response [1] -19.1% | Potency [2] | Potency [3] | Potency [4] | Potency [5] | Potency [6] | Potency [7] | Potency [8] | Potency [9] | Potency [11] | Potency [16] | Potency [19] | Potency [17] | Potency [12] | Potency [13] | Potency [14] | Potency [15] | Potency [20]

CC/C=C\C/C=C\C/C=C\CCCCCCCC(=O)OC
inactive: max response [1] -12.1% | Potency [2] | Potency [3] | Potency [4] | Potency [5] | Potency [6] | Potency [7] | Potency [8] | Potency [9] | Potency [11] | Potency [16] | Potency [19] | Potency [17] | Potency [12] | Potency [14] | Potency [15] | Potency [18]

C=CC(=O)OCCOC1C2CCC1C1CC=CC12 (stereo not drawn)
inactive: max response [1] 6.38% | activity change [2] 0.179% [at 15.8 µM, hits give high values] | cytotoxicity increase [3] -1.04% [at 15.8 µM] | activity change, negative = cytotoxic [4] 3.75% [at 15.8 µM] | cytotoxicity [5] -5.89% [at 15.8 µM] | cytotoxicity increase [6] -11.6% [at 15.8 µM] | activity change, negative = cytotoxicity [7] 4.39% [at 15.8 µM] | cytotoxicity increase [8] -0.486% [at 15.8 µM] | cytotoxicity [9] -3.66% [at 15.8 µM] | cytotoxicity increase [11] -0.0811% [at 15.8 µM] | activity change, negative = cytotoxic [16] 0.672% [at 15.8 µM] | activity change, negative = cytotoxicity [19] -2.24% [at 15.8 µM] | activity change, negative = cytotoxicity [17] -0.849% [at 15.8 µM] | activity change [12] -0.617% [at 15.8 µM, hits give high values] | activity change, negative = cytotoxicity [13] 5.34% [at 15.8 µM] | cytotoxicity increase [14] -9.41% [at 15.8 µM] | activity change, negative = cytotoxicity [15] 0.54% [at 19 µM] | viability change, negative = cytotoxic [18] 0.35% [at 19 µM] | activity, negative = inhibition [20] -0.369% [at 19 µM]

CCSCC
inactive: max response [1] 8.26% | Potency [2] | Potency [3] | Potency [4] | Potency [5] | Potency [6] | Potency [7] | Potency [9] | Potency [10] | Potency [11] | Potency [16] | Potency [19] | Potency [17] | Potency [12] | Potency [13] | Potency [18]

CC1(C)[C@H]2CC[C@]1(C)C(=O)C2
inactive: max response [1] 16% | Potency [2] | Potency [3] | Potency [4] | Potency [5] | Potency [6] | Potency [7] | Potency [9] | Potency [10] | Potency [11] | Potency [16] | Potency [19] | Potency [17] | Potency [12] | Potency [13] | Potency [14] | Potency [15] | Potency [18]

Nc1ccc2c(S(=O)(=O)O)cccc2c1S(=O)(=O)O
inactive: max response [1] 5.38% | Potency [2] | Potency [3] | Potency [4] | Potency [5] | Potency [6] | Potency [7] | Potency [9] | Potency [10] | Potency [11] | Potency [16] | Potency [19] | Potency [17] | Potency [12] | Potency [13] | Potency [14] | Potency [15] | Potency [18] | Potency [20]

S=C1NC=NC2N=CNC12 (stereo not drawn)
inactive: Potency [2] | Potency [3] | Potency [4] | Potency [5] | Potency [6] | Potency [7] | Potency [9] | Potency [10] | Potency [11] | Potency [16] | Potency [17] | Potency [12] | Potency [13] | Potency [14] | Potency [15] | Potency [18]
active: Potency [1] 17.4 µM | Potency [19] 21.9 µM

CCc1c(C)cc(N)c(CC)c1N
inactive: max response [1] 1.8% | Potency [2] | Potency [3] | Potency [4] | Potency [5] | Potency [6] | Potency [7] | Potency [9] | Potency [10] | Potency [11] | Potency [16] | Potency [19] | Potency [17] | Potency [12] | Potency [13] | Potency [14] | Potency [15] | Potency [18] | Potency [20]

C[C@H]1O[C@@H](O[C@H]2CC[C@@]3(C)[C@H](CC[C@@H]4[C@@H]3C[C@@H](O)[C@]3(C)[C@@H](C5=CC(=O)OC5)CC[C@]43O)C2)C[C@H](O)[C@@H]1O[C@H]1C[C@H](O)[C@H](O[C@H]2C[C@H](O)[C@H](O[C@@H]3O[C@H](CO)[C@@H](O)[C@H](O)[C@H]3O)[C@@H](C)O2)[C@@H](C)O1
inactive: Potency [2] | Potency [3] | Potency [4] | Potency [5] | Potency [6] | Potency [7] | Potency [8] | Potency [9] | Potency [11] | Potency [16] | Potency [17] | Potency [12] | Potency [13] | Potency [15] | Potency [18] | Potency [20]
active: Potency [1] 0.239 µM | Potency [19] 0.268 µM

[Cl][Eu]([Cl])[Cl]
inactive: max response [1] -1.1% | Potency [2] | Potency [3] | Potency [4] | Potency [5] | Potency [6] | Potency [7] | Potency [9] | Potency [10] | Potency [11] | Potency [16] | Potency [19] | Potency [17] | Potency [12] | Potency [13] | Potency [15] | Potency [18]

Cc1ccc2n[nH]nc2c1
inactive: max response [1] -0.793% | Potency [2] | Potency [3] | Potency [4] | Potency [5] | Potency [6] | Potency [7] | Potency [8] | Potency [9] | Potency [11] | Potency [16] | Potency [19] | Potency [17] | Potency [12] | Potency [13] | Potency [15] | Potency [18]
